Pf growth 96h: P. falciparum growth inhibition at 96 hour, primary screen for plastid delayed-death inhibitors; P. falciparum luciferase reporter growth, 96 h; Potency, µM (titrated, usually from 28.7 µM), without a hit: at the highest dose activity change, negative = inhibition, usual class: inhibitors; 6.9% of 320,000 active; AID 504834; active = well fitted inhibition curve with a large enough effect; inconclusive = small, poorly fitted or top-dose-only effect, or another doubt; inactive = no such curve, though single readings can be large or run the other way; also: potency is read from the fitted curve at half-maximal effect; % is scaled to controls: 0 for no effect and ±100 for the full control effect
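Compounds incubated with erythrocytes infected by luciferase-expressing P. falciparum (2% hematocrit, 0.05% parasitemia final) for 96 hours, 37 C in 5% CO2. Growth inhibition scored as decreased luciferase luminescence.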
Cycloheximide cs: affects cycloheximide protein synthesis inhibition readout, counter-screen. cell reporter, cycloheximide protein synthesis inhibition counterscreen. max response, %. 12% of 300,000 active; in the data active = max response mostly above about 13%, no sharp cut-off; inactive = mostly below about 14%; also: read at 38.3 µM for the half of the compounds with a filed dose; 0% is about no effect
NS1 inh: blocks influenza NS1 protein function; Potency, µM (top dose mostly 46.1 µM), for the others: at the highest dose activity, positive = more growth; 0.4% of 270,000 active; AID 2326; also: potency is read from the fitted curve at half-maximal effect; actives are rising curves; nearly all actives have a fitted effect of over 50% in size
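A cell-based growth assay was used: compounds that relieve NS1-induced slow growth of budding yeast raise OD600. Assay medium was yeast nitrogen base with ammonium sulphate and -URA supplement, pH 6.0, with 2% galactose.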
Pf growth 48h: P. falciparum growth inhibition at 48 hours (one generation); P. falciparum luciferase growth in erythrocytes, 48 h; Potency, µM (series often up to 28.7 µM), for the others: top-dose activity change, negative = inhibition, usual class: inhibitors; 5.9% of 310,000 active; AID 504832; active = well fitted inhibition curve with a large enough effect; inconclusive = small, poorly fitted or top-dose-only effect, or another doubt; inactive = no such curve, though single readings can be large or run the other way; also: potency is read from the fitted curve at half-maximal effect; % is scaled to controls: 0 for no effect and ±100 for the full control effect
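Here the parasites carry a stable luciferase gene and grow inside erythrocytes in Albumax-based RPMI medium with compound for one erythrocytic cycle. Activity is scored as loss of luminescent signal.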
SARS PLpro yeast: SARS-CoV PLP inhibition in yeast; S. cerevisiae expressing SARS-CoV PLpro, growth rescue; Potency, µM (top dose mostly 32.9 µM), for the others: top-dose activity, positive = growth rescue, usual class: activators; 0.19% of 330,000 active; also: potency is read from the fitted curve at half-maximal effect; 0% is about no effect; nearly all actives have a fitted effect of over 55% in size
Shiga inhibitor: inhibitors of Shiga toxin in Vero cells; Vero cells, Shiga toxin protein synthesis inhibition reporter; 9.2% of 290,000 active; inhibition, % at 38.7 µM; in the data active = inhibition mostly above about 28%, no sharp cut-off; inactive = mostly below about 43%; also: 0% is about no effect
* = called active by the depositor; ? = inconclusive; · = no result given; [ ] = another dose, or the depositor's remark. A selection: hits, their analogues and other compounds. The true share with any hit is near 21%. Unless noted, calls follow the shape of the full dose curve.

SMILES | Pf growth 96h | Cycloheximide cs | NS1 inh | Pf growth 48h | SARS PLpro yeast | Shiga inhibitor
COc1ccc2cc(-c3ccn[nH]3)ccc2c1 | 369% | 32* | -52% | 9%[0.00184 µM] | -6% | 80*
O=C(/C=C/c1ccc2c(c1)OCO2)N1CCN(c2ccccc2F)CC1 | 65% | -1 | -7% | -12% | -13% | -23
CC(C)c1ccccc1NC(=S)NCc1ccncc1 | 34% | -5 | -3% | ? | 2% | -4
COC(=O)C1=C(C)NC(C)=C(C(=O)OC(C)C)[C@H]1c1cccc2nonc12 | 2.6µM* | · | · | 4.5µM* | · | ·
CCCCNC(=S)NCC(c1ccccc1)c1c[nH]c2ccccc12 (centres undefined) | ? | -1 | 3% | ? | -6% | -7
O=C(Cn1ccc2cc(S(=O)(=O)N3CCCC3)ccc21)NCc1ccco1 | ? | -1 | -10% | 15% | 2% | 3
CCOc1ccc(-c2noc(-c3cccnc3)n2)cc1OCC | -63% | 1 | -1% | ? | 0% | 12
COCCNC(=O)C(=O)N/N=C(\C)CC(=O)Nc1ccc(Cl)cc1Cl | -8% | -2 | 19% | 32% | 1% | -3
Cc1ccc(NC(=S)N/N=C2\CCCCC2C)cc1 (centres undefined) | -19% | 44* | · | 18% | -3% | 95*
COc1cc2c(=O)n(CCC(=O)NCC3CCCO3)c(=O)n(CC(=O)c3ccc(Cl)cc3)c2cc1OC (centres undefined) | 36% | -1 | · | -2% | 1% | -7
CC(C)c1nnc(NC(=O)CCC(=O)NC2CC2)s1 | -19% | -11 | -4% | 20% | -6% | -2
CC(C)N1CCC(=NNC(=O)c2cccs2)CC1 | 23% | 46* | -4% | 17% | -1% | 114*
CC(=O)N1CCCN(C(=O)c2cc(COc3c(F)cccc3F)on2)CC1 | 0% | 4 | 24% | ? | 3% | 12
CCOC(=O)C1CCN(C(=O)c2cccc(NS(=O)(=O)c3ccc(F)c(F)c3)c2)CC1 | ? | -4 | · | ? | 1% | -11
CCOC(=O)CC(NC(=O)c1cccs1)c1ccc(OCC)cc1 (centres undefined) | 10µM* | 8 | -19% | 6% | 1% | 8
Cc1ccc(SC[C@H](Cc2ccccc2)N2CCN(C)CCC2=O)cc1 | ? | 9 | 17% | 12µM* | 1% | 9
CC1=NN(C(C#N)c2ccccc2C)C(C)(C)C1 (centres undefined) | -2% | -3 | · | -14%[5.75 µM] | 0% | 13
COc1ccc(-c2ocnc2C(=O)N2CCN(C(c3ccccc3)c3ccccc3)CC2)cc1 | -3% | -3 | · | 8.3µM* | -13% | 8
Cc1ccc(C2=NN(CC(=O)NCCC(C)C)C(=O)CC2)cc1 | 3% | -4 | -6% | 16% | 0% | 24
CC(C)c1ccc(C2c3[nH]c4ccccc4c3C[C@H]3C(=O)N(c4ccccc4C(=O)N4CCC(C(=O)O)CC4)C(=O)N23)cc1 (some centres undefined) | 1.5µM* | 2 | -18% | 1.7µM* | -1% | -3
COc1ccc(/C=C\C(=O)Oc2cccc(/C=N/NC(=O)Cc3ccc(OC)c(OC)c3)c2)cc1 | ? | 65* | 3% | ? | -11% | 46*
COC(=O)c1c(NC(=O)CN2CCN(c3cccc(Cl)c3)CC2)sc(C)c1C | 17% | -3 | -4% | 10% | 4% | -6
CCOc1ccc2c(c1)c(N=NC(N)=S)c(O)n2C | 5.2µM* | -2 | -4% | 9.3µM* | 0% | 4
COc1ccc2c(C)cc(SCC(=O)Nc3nsc(-c4ccc(C)cc4)n3)nc2c1 | 88% | -3 | -20% | 41% | 7% | -16
CCCNc1oc(-c2cccc3ccccc23)nc1C#N | -3% | 22* | 4% | 44% | -1% | 69*
SMILES | Pf growth 96h | Cycloheximide cs | NS1 inh | Pf growth 48h | SARS PLpro yeast | Shiga inhibitor
O=c1[nH]cnc2cc(Cl)ccc12 | ? | -2 | -11% | 8% | -4% | -11
O=C(C1CCN(c2nnc(-n3cccc3)s2)CC1)N1CCCCC1 | -9% | 20* | 5% | 13% | -3% | 20
Fc1ccc(Cn2nnc(-c3ccc(Cl)cc3)n2)cc1 | 2% | 34* | 2% | 56% | -4% | 56*
CCOC(=O)C1CN(S(=O)(=O)c2ccc(Cl)cc2)c2cc(S(=O)(=O)CC)ccc2O1 (centres undefined) | -29% | -5 | -18% | ? | 0% | 29
O=S(=O)(c1ccccc1)N1CCN(S(=O)(=O)c2ccc(F)cc2)CC1 | 10µM* | -1 | 0% | 35% | 5% | ·
CC(C)=CCC/C(C)=C/CC/C(C)=C/CC/C(C)=C/CC1=C(C)C(=O)c2ccccc2C1=O | 5.2µM* | -6 | 5% | 12µM* | 2% | 15
O=C(CN1CCN(c2cnn(-c3ccccc3)c(=O)c2Cl)CC1)NC1CCS(=O)(=O)C1 (centres undefined) | 25% | · | · | 25% | 4% | ·
COc1ccc(/C=N/Nc2nc(NCc3ccco3)nc(Nc3ccc(OC)cc3)n2)cc1 | ? | -3 | ? | 15µM* | -4% | 3
O=C(Cc1ccc(Nc2nc3ccc(Br)cc3[nH]2)cc1)NCCc1cccs1 | 3.3µM* | 15* | 1% | 1.9µM* | -2% | 19
COCCN(Cc1cc2cc(C)c(C)cc2nc1Cl)C(=O)N1CCOCC1 | -13% | -1 | · | ? | 1% | -9
COc1ccc(-n2ncc3c(NCc4cccs4)ncnc32)cc1 | · | 38* | -8% | 99% | -4% | 145*
CCOC(=O)CNC(=S)N(Cc1ccco1)Cc1ccccc1Cl | 2.6µM* | -2 | 1% | -14% | 0% | -12
O=C(O)CN1C(=O)c2ccc(Oc3cccc4c3C(=O)N(CC(=O)O)C4=O)cc2C1=O | · | -3 | 3% | -3% | 4% | -11
CCc1cc(/C(Cc2ccccn2)=N\O)c(O)cc1O | 61% | -4 | 5% | · | 13% | -18

Source: PubChem BioAssay
